Shown are actives, neighbours in structure and some others; about 6.2% of the full set was active somewhere.
RORgamma inh: qHTS for inhibitors of ROR gamma transcriptional activity. Nuclear receptor ROR-gamma (Mus musculus), P51450. 310,000 compounds, 5.4% hits. Potency, µM (titrated, usually from 53.6 µM), for the others: at the highest dose activity change, negative = inhibition, hits mostly inhibitors. Drosophila S2 Gal4-RORgamma UAS-luciferase reporter, 20 h; note: nearly all actives have a fitted effect of over 60% in size
Target sequence (P51450 whole entry, looked up, the tested form may be a part): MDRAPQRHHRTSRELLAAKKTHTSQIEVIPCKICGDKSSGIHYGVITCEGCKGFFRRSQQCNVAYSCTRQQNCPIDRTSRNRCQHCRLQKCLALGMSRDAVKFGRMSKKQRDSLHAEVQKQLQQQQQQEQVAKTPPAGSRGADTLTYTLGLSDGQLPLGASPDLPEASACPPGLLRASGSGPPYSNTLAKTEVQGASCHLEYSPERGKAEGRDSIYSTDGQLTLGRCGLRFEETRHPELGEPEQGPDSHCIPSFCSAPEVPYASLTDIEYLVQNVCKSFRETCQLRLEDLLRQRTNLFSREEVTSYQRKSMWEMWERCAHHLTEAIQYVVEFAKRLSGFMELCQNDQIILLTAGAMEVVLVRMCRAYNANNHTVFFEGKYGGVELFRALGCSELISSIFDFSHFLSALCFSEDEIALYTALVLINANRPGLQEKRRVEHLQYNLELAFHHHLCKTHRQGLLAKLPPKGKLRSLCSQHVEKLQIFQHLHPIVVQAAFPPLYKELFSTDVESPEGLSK
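Read-out: Photinus luciferase luminescence; inhibitors lower reporter signal. Insect Schneider cells with Gal4-ROR gamma fusion under metallothionein promoter, UAS reporter; 700 uM final copper sulfate induction, 20 hr, ambient temperature.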
Gal4-VP16 FLuc: VP16 counterscreen qHTS for inhibitors of ROR gamma transcriptional activity | Drosophila S2 Gal4-VP16 UAS-luciferase, luminescence, 20 h | Potency, µM (highest dose often 53.6 µM), without a hit: at the top dose activity, negative = inhibition, actives largely listed as inhibitors | 310,000 compounds, 3.5% hits;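 note: Gal4-VP16 expression switched on by copper sulfate through the metallothionein promoter; nearly all actives have a fitted effect of over 50% in size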
KinaseGlo FLuc: Counterscreen for Luciferase (Kinase-Glo TM) Inhibition; Luciferin 4-monooxygenase (Photuris pensylvanica), Q27757; Kinase-Glo luciferase, ATP luminescence, 8 min; Potency, µM (titrated, usually from 38.3 µM), inactives show at the highest dose activity change, negative = inhibition, most hits filed as inhibitors; 200,000 compounds, 0.28% hits; note: nearly all actives have a fitted effect of over 60% in size
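Inhibition of Kinase-Glo luciferase light generation was assessed at 10 uM ATP in pH 7.2 imidazole buffer, with luminescence measured after eight minutes at ambient temperature.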
The depositor's hits bear a star; ? = inconclusive; . = no result shown; [ ] = another dose, or the depositor's remark. Calls come from the whole dose curve; as a rule, active = well fitted curve in the direction sought with a large enough effect; inconclusive = small, poorly fitted or top-dose-only effect, or another doubt; inactive = no such curve, though single readings can be large; an effect the other way counts as inactive or inconclusive. % is set by controls: 0 for no effect and ±100 for the full control effect; potency is the fitted concentration of half-maximal effect.

SMILES	RORgamma inh	Gal4-VP16 FLuc	KinaseGlo FLuc
CN(Cc1ccc(N(C)C)cc1)C(=O)c1cc2ccccc2o1	76.4%	28.6%	.
COc1cccc(/C=C2\SC(=O)N(CCC(=O)N3CCCCC3CCO)C2=O)c1 (stereo not given)	-23.3%	2.8%	.
CCCOc1ccc(-c2c(C(=O)N/N=C/c3ccc(C)cc3)nnn2-c2nonc2N)cc1	?	-12.9%	.
Cc1ccc(Nc2ncnc3sc(C)c(C)c23)cc1C	0.1%	-1.2%	-2.8%
Cc1cccc(CSCCNC(=O)Nc2ccccc2)c1	-3.2%	-2.4%	-0.8%
CCOC(=O)c1c(NC(=O)CN2C(=O)CN(C)C2=O)sc(C)c1C	10.7%	3.1%	0.1%
CSc1ccccc1NC(=O)CN(C)Cc1cc(=O)n2ccsc2n1	-6.8%	5.3%[10 µM]	2.2%
COc1cc(C(=O)NNC(=S)NC(=O)c2ccc(Cl)cc2)cc(OC)c1OC	?	?	4.8%
Cc1cccc(NC(=O)Nc2ccccn2)c1C	22.0%	?	.
COc1ccccc1-c1nc2c3ccccc3nc(=S)n2[nH]1	0.355µM*	1.26µM*	.
COc1ccc(OC)c(-c2cc(C(=O)NCc3cccs3)no2)c1	42.0%	-10.1%	-1.2%
Cc1cc(-c2c(C)[nH]n(-c3ccccc3)c2=O)n(-c2ccccc2)n1	-36.9%	-8.4%	8.2%
CN1/C(=C\C(=S)NC(=O)c2ccccc2Cl)C(C)(C)c2ccccc21	7.94µM*	20µM*	3.8%
COc1ccc(-c2nnc(SCC(=O)Nc3nncs3)o2)cc1	7.08µM*	8.91µM*	1.1%
O=C(O)c1[nH]c2ccc([N+](=O)[O-])cc2c1-c1ccccc1	8.4%	0.5%	.
COc1ccc(NC(=S)N(CCc2c(C)[nH]c3ccccc23)Cc2ccco2)cc1	?	1.2%	-1.4%
O=C(NC(=S)N1CCOCC1)c1ccccc1Cl	2.82µM*	?	.
COc1ccc(-n2c(COc3cccc(C)c3)n[nH]c2=S)cc1	3.55µM*	5.01µM*	.
C/C=C/c1ccc(OC(C)[C@@H](O)c2ccc(O)c(OC)c2)c(OC)c1 (stereo not given in full)	36.3%	-8.5%	3.2%
Cc1ccccc1NC(=S)NCc1ccc(F)cc1	7.08µM*	6.31µM*	.
CC(C)[C@@H](CC(=O)N[C@@H]1CCCC[C@H]1C(=O)N[C@H](CC(=O)N[C@@H](CCC(=O)O)CC(=O)O)Cc1ccccc1)NC(=O)C[C@H](Cc1c[nH]c2ccccc12)NC(=O)[C@@H]1CNCC[C@H]1N	-10.0%	-2.9%	1.9%
Cc1ccc(C23CC4CC(CC(NC(=O)N5CCN(C)CC5)(C4)C2)C3)cc1	12.6µM*	-23.3%	-0.5%
CCOc1ccc(NC(=O)c2cc(F)c(F)cc2Cl)cc1OCC	25.6%	1.8%	-0.3%
CCCCn1c(SCC(=O)c2ccccc2)nc2c1c(=O)[nH]c(=O)n2C	13.8%	-1.4%	-1.5%
O=C(NCc1ccco1)c1ccccc1Br	15.7%	-1.9%	3.3%
SMILES	RORgamma inh	Gal4-VP16 FLuc	KinaseGlo FLuc
FC(F)(F)c1ccccc1/C=N/n1c(C2CCCCC2)n[nH]c1=S	7.94µM*	?	.
CCC(C)c1ccc(C2C3=C(Nc4nc(N)[nH]c(=O)c42)c2ccccc2C3=O)cc1 (stereo not given)	12.6µM*	?	.
Cc1ccc(C(=O)NC(C#N)=C(Cl)Cl)cc1	8.91µM*	10µM*	1.4%
CCn1c(CNC(=O)C(C)(C)C)nc2ccccc21	21.0%	-2.3%	-3.0%
N#CCC(=O)N/N=C\c1ccccc1OC/C=C/c1ccccc1	0.8%	-1.7%	.
O=C(N/N=C/c1cn(-c2ccccc2)nc1-c1ccc2c(c1)OCCO2)c1ccncc1	2.24µM*	5.01µM*	-1.1%
Cc1ccc(/C=N\Nc2nc3ccc(Cl)cc3[nH]2)o1	6.31µM*	12.6µM*	-1.6%
CCOC(=O)NC(=O)COC(=O)CCCSc1nc2ccccc2s1	7.08µM*	8.91µM*	-0.4%
CN1CCN(C(=O)CCN2C(=O)/C(=C/c3cccc(Br)c3)SC2=S)CC1	15.8µM*	-14.5%	.
CCCn1c(-c2ccc(F)cc2)n[nH]c1=S	?	1.3%	4.0%
CC(NC(=O)c1ccco1)C(=O)OCC(=O)c1ccc(Cl)s1 (stereo not given)	4.7%	-0.9%	.
O=C(/C=C/c1ccc(Br)cc1)NC1CCCCCC1	-6.4%	-17.1%	-11.4%
CC(Nc1oc(-c2ccccc2)nc1-c1ccc(C(F)(F)F)cc1)c1ccccc1 (stereo not given)	17.8%	4.5%	0.9%
O=C(O)CCNC(=O)c1ccc(N=Nc2ccc(O)c(C(=O)O)c2)cc1	0.9%[10 µM]	5.3%	.
Cc1ccc(-c2cc(=O)c3cc(C)ccc3[nH]2)cc1	10µM*	15.8µM*	-7.8%[39.9 µM]
Cc1ccsc1/C=N/NC(=O)c1ccc2nc[nH]c2c1	-2.4%	-0.9%	-4.7%
COc1ccnc(-n2cccc2/C=N/O)c1C#N	-8.0%	-8.3%	1.9%
CC(C)NC(=O)NC(=O)COC(=O)CCCSc1nc2ccccc2s1	11.2µM*	6.31µM*	2.2%
CC(C)Cn1c(-c2cccs2)nc2ccccc21	-27.3%	?	-3.7%
CCCCCCCCC(=O)N/N=C(\C)c1ccco1	?	4.6%	-2.6%
Cc1ccccc1-c1nc2cc(N)ccc2o1	-26.2%	1.9%	-10.5%
N=C1S/C(=C\c2ccc(-c3cccc(Cl)c3)o2)C(=O)N1c1nccs1	0.141µM*	-82.5%	0.5%
CC(C)/C=N\NC(=O)CCCCC(=O)N/N=C/C(C)C	-6.4%	-12.3%	0.1%
Cc1ccc(/C=C/C2=C[C@]3(C)C[C@]2(C)[C@H](c2ccc(C)cc2)CC3=O)cc1	10.2%	6.3%	-1.7%
COc1ccc(C2=Nn3c(nnc3-c3cccc(OC)c3OC)SC2)cc1	-2.6%	0.3%	.
SMILES	RORgamma inh	Gal4-VP16 FLuc	KinaseGlo FLuc
COCCn1c(C)cc(C2=NNC(=NC3CC3)SC2)c1C	1.12µM*	1.12µM*	7.08µM*
COc1ccc(C(=O)Nc2cc(C)on2)cc1OC	4.0%	4.7%	.
COc1cc(/C=C/c2nc3ccc([N+](=O)[O-])cc3s2)ccc1OCC(=O)O	6.1%	-2.9%	.
O=S1(=O)N=C(N/N=C/c2ccc(Br)o2)c2ccccc21	6.31µM*	14.1µM*	-2.2%
Cc1ccc(-c2n[nH]c(=S)n2/N=C/c2ccc(C)s2)cc1	3.16µM*	7.08µM*	-4.1%
O=C1C2=C(Nc3cc([N+](=O)[O-])ccc3N2)O[C@@H]1c1c[nH]c2ccc(COc3ccccc3)cc12	.	.	-4.4%[7.66 µM]
CN(C)C(=S)NC(C)(C)C	2.2%	-0.7%	.
CCCCn1nc(NS(=O)(=O)c2cccc3nonc23)c2cc3cccc(C)c3nc21	?	5.6%	.
CCCn1c(-c2ccc(F)cc2)nc2c(NCCCCN(CC)CC)nc(C)nc21	-17.4%	-5.5%	-0.2%
N/C(=N\OC(=O)c1ccc(Cl)cc1)c1nonc1N	-12.0%	8.2%[0.365 µM]	?
